Results from PubChem BioAssay AID1492 (National Center for Advancing Translational Sciences (NCATS), 2009).
Results filed as inconclusive are left out. Unmarked numbers belong to inactive results. The source made the active and inactive calls. Calls come from the whole dose curve; as a rule, active = well fitted inhibition curve with a large enough effect; inconclusive = small, poorly fitted or top-dose-only effect; inactive = flat fitted curve, though single readings scatter.

Molecular target: Muscarinic acetylcholine receptor M1 (Rattus norvegicus) (UniProt P08482)
Assay: Counterscreen Concentration-Response Assay for Antagonists of the Neuropeptide S Receptor: Muscarinic Receptor Calcium Signal Transduction.
Conditions: CHO-M1 cells, carbachol-induced calcium fluorescence, FDSS; series mostly up to 20.2 µM; activity, negative = inhibition: at the top concentration
From the text: NIH Chemical Genomics Center [NCGC] NIH Molecular Libraries Probe Production centers Network [MLPCN] MLPCN Grant: X01-DA026210-01 Assay Submitter (PI): Heilig, Markus Alexander NCGC Assay Overview: Neuropeptide S receptor (NPSR), previously known as GPR154, is a recently de-orphanized G protein coupled receptor. Its endogenous ligand is the 20 amino acids peptide Neuropeptide S (NPS). […] NPS and its receptor are found in various tissues. Specifically they are highly expressed in brain areas that have been implicated in modulation of arousal, stress and anxiety. Central administration of NPS in mice produces an unusual profile of activity by inducing wakefulness and arousal, while at the same time suppressing anxiety. Therefore, NPSR may represent a novel drug target for the treatment of sleep and anxiety disorders. To identify NPSR antagonists, we developed a cell-based assay with transfected NPS receptor. NPS can stimulate the production of cAMP as well as release intracellular calcium in Chinese hamster ovary cells stably expressing NPS receptor. This change in intracellular calcium can be detected using a calcium indicator dye on a calcium imaging plate reader system (FDSS). To validate the specific action of compounds on the NPS receptor, a counterscreen was developed that tests compounds' antagonism of M1 muscarinic receptor stimulation by carbachol. The protein, gene and taxonomy linked to this assay refer to Rattus norvegicus, but Chinese Hamster ovary cells were actually used.
NCGC Assay Protocol Summary: A Chinese hamster ovary (CHO) cell line stably expressing muscarinic acetylcholine M1 receptor (CHO-M1) was obtained from ATCC and maintained in F-12 Kaighn's media (Invitrogen, Carlsbad, CA, 21127) supplemented with 10 % FBS, 100 units/ml penicillin, 100 ug/ml streptomycin and 250 ug/ml geneticin at 37C, 5% CO2 in a humidified atmosphere. Before the assay, aliquots of cells were frozen and stored at -135C. The assay was performed on a FDSS-7000 kinetic plate reader in 1536-well format. The maximums of kinetic fluorescence responses were converted into text files using the instrument's software data export utility. […] AC50 values were determined from concentration-response data modeled with the standard Hill equation. CHO-M1 1536-well FDSS assay protocol: (1) Frozen CHO-M1 cells were thaw, washed once with fresh media and resuspended in F-12 Kaighn's media supplemented with 10 % FBS, 100 units/ml penicillin and 100 ug/ml streptomycin. Cells were plated at 3 ul/well (1200 cells) to black, clear-bottom, tissue-culture treated 1536-well plates, and then cultured at 37C, 5 % CO2 for 16 to 30 hours. (2) Add 3 ul of calcium dye (from High Performance PBX Calcium Assay Kit, BD Biosciences). The calcium dye was prepared according to the manufactory's instruction. (3) Incubation at 37C, 5 % CO2 for 60 min. (4) Add 23 nl/well of compound in DMSO solution. The final titration for each compound was between 0.6 nM and 46 uM. (5) Load plates to FDSS-7000. The following steps were performed on FDSS-7000. (6) Record fluorescent background (Ex 480 nm, Em 520-560 nm) for 10 s. (7) Add 2 ul of stimulation reagent (1X HBSS buffer, 0.1% BSA, 60 nM carbachol). Record antagonist response (Ex 480 nm, Em 520-560 nm) for 180 s. Keywords: MLSMR, MLPCN, NIH Roadmap, qHTS, NCGC, NPS, Neuropeptide S Antagonists

| Compound | activity, negative = inhibition [%] | Potency |
| --- | --- | --- |
| CN(CC(=O)NCc1ccc(F)cc1)S(=O)(=O)c1cccc2nsnc12 | 7.72 |  |
| C#CC(=O)N(c1cccc(OC)c1)C(C(=O)NC1CCCC1)c1cccs1 (stereo not given) | -9.03 |  |
| Brc1ccc(CSc2ncn[nH]2)cc1 | -10.8 |  |
| O=C1CC(NCc2ccncc2)C(=O)N1c1ccccc1 (stereo not given) | 7.55 |  |
| COc1ccc(-c2cc(N)n(S(=O)(=O)c3c(F)c(F)c(F)c(F)c3F)n2)cc1OC |  | 11.2 µM (active) |
| O=[N+]([O-])c1cc2c(cc1/C=N/n1c(-c3ccccc3)n[nH]c1=S)OCO2 | -9.38 |  |
| CC(=O)n1nc2nc(C)cc(C)c2c1N | -5.44 |  |
| COc1ccc(N=C2S/C(=C\c3ccc(N4CCOCC4)o3)C(=O)N2CCc2c[nH]c3ccccc23)cc1 |  | 5.01 µM (active) |
| N#Cc1cnn(-c2ncnc3sc4c(c23)CCCC4)c1N | 9.92 |  |
| c1cncc(-c2nc(-c3ccco3)cs2)c1 | 3.25 |  |
| N#CC(C#N)=c1ccc2c(c1)NC1(CCCCC1)N=2 | -17.5 |  |
| O=C(CSc1n[nH]c(-c2cccnc2)n1)Nc1ccnc2ccccc12 | 3 |  |
| Nc1ccc(-c2nc3c(Cl)cc(N)cc3[nH]2)cc1 | -5.43 |  |
| Cc1ccc(-c2ccc(/C=C3\C(=O)ON=C3c3ccccc3)o2)c([N+](=O)[O-])c1 |  | 3.98 µM (active) |
| CC1CCN(S(=O)(=O)c2ccc(C(=O)Nc3sccc3C(N)=O)cc2)CC1 | -2.17 |  |
| CN(Cc1cc(=O)[nH]c2ccccc12)C(=O)c1ccccc1 | -5.45 |  |
| Cc1ccc2nc3ccc(N4CCCCCCC4)nn3c(=O)c2c1 | 3.52 |  |
| O=C(O)c1cccc(Nc2ncnc3ccccc23)c1 | -12.1 |  |
| O=C(N1CCOCC1)C1(c2ccc(Cl)cc2)CCCC1 | 15.5 |  |
| Cc1cccnc1NC(=O)c1c(O)c2cccc3c2n(c1=O)CCC3 | -12.7 |  |

| Compound | activity, negative = inhibition [%] | Potency |
| --- | --- | --- |
| O=C(Nc1nccs1)C1CCCN1S(=O)(=O)c1ccc(Cl)cc1 (stereo not given) | 14.5 |  |
| Cn1c(C(=O)NCCN2CCc3ccccc3C2)cc2c(=O)[nH]c3ccccc3c21 | 4.13 |  |
| O=C(O)C1CCN(c2nc(-c3ccccc3)nc3c2oc2ccccc23)CC1 | -11.1 |  |
| CC(=O)c1cc(NC(=O)c2ccccc2)c(=O)oc1/C=C/N(C)C | -17.1 |  |
| c1ccc(-c2ccc(-c3nc(-c4cccnc4)no3)cc2)cc1 | 12.7 |  |
| CN(C)c1ccc(N=Cc2ccco2)cc1 | 3.92 |  |
| COc1cccc(C(=O)/C=C/Nc2ccc(S(=O)(=O)Nc3cccc(C(C)=O)c3)cc2)c1 | -19.1 |  |
| O=C(CSC1=NCCS1)Nc1ccnc2ccccc12 | 7.63 |  |
| COc1ccc(NC(=O)/C(Cl)=C(/Cl)S(=O)Cc2ccc(C)cc2)cn1 (stereo not given) |  | 10 µM (active) |
| O=C1Nc2ccc(S(=O)(=O)N3CCCC3C(=O)O)c3cccc1c23 (stereo not given) | 0.459 |  |
| C=CCOc1c(Cl)cc(CNc2ccc(N(C)C)cc2)cc1OC | 7.52 |  |
| Cc1cccc(-c2nnc(SCc3cc(=O)[nH]c4ccccc34)n2C)c1 | 3.42 |  |
| Cc1ccc(-c2nnn(CC(=O)Nc3ccccc3-c3ccccc3)n2)c(-n2cnnn2)c1 | 6.88 |  |
| O=c1cc(-c2c(F)c(F)c(F)c(F)c2F)oc2c(F)c(F)c(F)c(F)c12 |  | 5.01 µM (active) |
| CCOc1ccc(N2C(=O)CC(NCCc3ccncc3)C2=O)cc1 (stereo not given) | 9.94 |  |
| CCn1cc(C(=O)NCC2CCCO2)c(=O)c2cc(S(=O)(=O)N3CCCCCC3)ccc21 (stereo not given) | 20.3 |  |
| c1ccc(N2CCN(Cc3ccnc4ccccc34)CC2)cc1 | 12.5 |  |
| O=C(NCCCN1CCOCC1)c1cc2c(=O)[nH]c3ccccc3c2s1 | 4.61 |  |
| COc1ccc(/C=C2\CCCC3C2=NN(C(=O)c2ccco2)C3c2ccc(OC)c(OC)c2)cc1OC (stereo not given) | 12.2 |  |
| OC(C#Cc1ccccn1)c1cccs1 (stereo not given) | -17 |  |
